T1: UNK ZnF1-3 (human, UniProt Q9C0B0 31-174)
T1 sequence: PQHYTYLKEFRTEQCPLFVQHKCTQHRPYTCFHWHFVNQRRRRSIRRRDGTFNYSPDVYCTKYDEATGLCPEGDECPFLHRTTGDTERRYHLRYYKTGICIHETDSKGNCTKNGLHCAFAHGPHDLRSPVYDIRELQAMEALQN

B1: chr11:46405157:46405158:+_ENSG00000110492_ENST00000395566|hu_hu|hu_hu_hu_mus_False|8_58 (ssRNA)
RNA: GGGAGUUCUACAGUCCGACGAUCCCCUCCCCACUUUGGGCACUUGGUGUGGGCGUGAGAGGACAGGCGUGAUUGACAAAGCUAACGGGAAGACAAAAGGCACUGGUGGGUUAUAUCUUGGGCCUGUGAGAGGGAGGGGCUCCGCAACAGAGGAUUGAGCAUCA
B2: 55264158_55264526_802_CDS_ENSMUSG00000022185_ENSMUST00000148754|mouse|control|control (ssRNA)
RNA: GGGAGUUCUACAGUCCGACGAUCGAUGGACCUCCGGGUUAAGGUAUCUCCUAAUGUUACUUUCUUUACUUCGUGCUCCACAGGUGGGGGCAAGGCAACCUCCACUGACACCUGGGGUGGCGCCGGCAGCUCGGCUUCAGGCUCCAACAGAGGAUUGAGCAUCA
B3: chrX:71549400:71549401:+_ENSMUSG00000019087_ENSMUST00000019231|mus_hu|mus_mus_mus_hu_False|18_48 (ssRNA)
RNA: GGGAGUUCUACAGUCCGACGAUCGCAGUAGGAAGAGGGAAGCUCUUCAGUCCAGUGCGCUGCAGGGUGGGAAAGCAACAACACGGAACCAAUACUCCCCUCAACCCCCCCACUGGCAUGUCACACAACAAUCUGGGUCAAAGACAACAGAGGAUUGAGCAUCA
B4: chr6:42636609:42636610:-_ENSMUSG00000036667_ENSMUST00000045054|mus_hu|FALSE|FALSE (ssRNA)
RNA: GGGAGUUCUACAGUCCGACGAUCGGCAUCAAUACAGUAAACCCCCAGGGAGUCUUUCACUUCUGGCUCAACCUUUGCAUCCACUCCAGAGCCCUCGAGGAUUUUGGCCAAAGGUGCCAGGGAUGGGUGUACACCAAUGGGAGCCAACAGAGGAUUGAGCAUCA
B5: chr2:153237265:153237266:-_ENSMUSG00000061411_ENSMUST00000109784|mus_mus|mus_mus_mus_hu_False|28_28 (ssRNA)
RNA: GGGAGUUCUACAGUCCGACGAUCAAAAAAAAAAAAAAAAAAGUGUCCUUGUGCCCAAAGUCUCAGGUGCUUGGAGUGUGGCUAGAAACAGCUCUUUUGGAUCCCACCUCUUUCAGAAACAAAAUGUACCAACUGGUGAGGCAGCAACAGAGGAUUGAGCAUCA
B6: chr2:153237265:153237266:-_ENSMUSG00000061411_ENSMUST00000109784|mus_mus|mus_mus_mus_hu_False|28_58 (ssRNA)
RNA: B5 RNA with U78C, G79A
B7: chr18:65376317:65376318:+_ENSMUSG00000024589_ENSMUST00000163516|mus_mus|motif|central (ssRNA)
RNA: GGGAGUUCUACAGUCCGACGAUCUGCUAUACCAACAGAAAACUAUCCCUUUCCUAGGAAACACUAGACAGGCUCAUGUCCGGACGCGGCAGCUGCUUCUCUGGCACACUGAAAACACUCUGGGGUGGAGUGUGCAUACACAGACAACAGAGGAUUGAGCAUCA
B8: chr2:153237265:153237266:-_ENSMUSG00000061411_ENSMUST00000109784|mus_mus|mus_mus_mus_hu_False|1_1 (ssRNA)
RNA: B5 RNA with G115A, G137A, A138G, G140C, C141A, A142G
B9: chr2:153237265:153237266:-_ENSMUSG00000061411_ENSMUST00000109784|mus_mus|mus_mus_mus_hu_False|58_58 (ssRNA)
RNA: B5 RNA with U78C, G79A, G115A
B10: chr2:153237265:153237266:-_ENSMUSG00000061411_ENSMUST00000109784|mus_mus|mus_mus_mus_hu_False|1_28 (ssRNA)
RNA: B5 RNA with G137A, A138G, G140C, C141A, A142G
B11: chr2:153237265:153237266:-_ENSMUSG00000061411_ENSMUST00000109784|mus_hu|FALSE|FALSE (ssRNA)
RNA: B5 RNA with G115A
B12: 113287723_113287843_2736_3pUTR_ENSG00000114999_ENST00000233336|human|control|control (ssRNA)
RNA: GGGAGUUCUACAGUCCGACGAUCCCUUUUUCAUUGUAAGUUCUCACAUCUCAUCAUGUUCAAGGAGGCAUUGAUUUUCUCCUCUUUUGUAAAAGUCUCACCUGACUGCAGAAAUGUUUUCUUGAGCCAAGUAGAAAUGAGGAACAACAGAGGAUUGAGCAUCA
B13: chr3:149686290:149686291:-_ENSG00000070087_ENST00000452853|perfect_dup|FALSE|FALSE (ssRNA)
RNA: GGGAGUUCUACAGUCCGACGAUCUCCAAGAGUCAAACCGUUGGUAAAGAAACCUUCCCGGUCUUUUCCUACAAUCAUAUCUAUUUCUACUGGCGUGAUGCUCUGGAAGACGCCCCCGGCCGUGGCUGCCCAGACGUAUUUGGCCAACAGAGGAUUGAGCAUCA
B14: 153895285_153895405_106_5pUTR_ENSG00000143614_ENST00000368655|human|control|control (ssRNA)
RNA: GGGAGUUCUACAGUCCGACGAUCGGCACAGGGGAUCCAGACCCUGCUGACGGGACUAGGGACGGGGGUAGGGGAGGGGGGCGGGCCGGACCGGGGCGGGCGGGCGGAGCAGACACUGCGGUACAGACGGGGGCAGCGGCGGCGCAACAGAGGAUUGAGCAUCA
B15: chr14:76904540:76904541:+_ENSMUSG00000022010_ENSMUST00000022587|mus_mus|FALSE|FALSE (ssRNA)
RNA: GGGAGUUCUACAGUCCGACGAUCAAAGAAAUGGAAAAAUGUCUCAGUUGGUAAACUCCUAGAUCCAUCGCCACUGGUCUACACCAUUGGGAUUUCAUGCAAUUGCAGCCAAAUUAAAAAAACAGCCCCGUGGAAAAAAAAGAGCAACAGAGGAUUGAGCAUCA
B16: chr1:88750987:88750988:+_ENSMUSG00000053333_ENSMUST00000065694|mus_mus|FALSE|FALSE (ssRNA)
RNA: GGGAGUUCUACAGUCCGACGAUCUGAUAAGCCUCUUGUGUCCUGUGGUAUGGGGGUGUUCUCAUCUUUCAUAACUGGAGUACUAGAAUCUUCUUUUCCUCUGUCAGGAGUAGAGAUUGACAAUUUCUUAACACCAUCAACCAGCAACAGAGGAUUGAGCAUCA
B17: chr18:33744517:33744518:+_ENSG00000134759_ENST00000351393|hu_hu|motif|central (ssRNA)
RNA: GGGAGUUCUACAGUCCGACGAUCUAAGAACUUCUCAUUAGGUGAGAAGGCCAUCUGCGUGACUGUCAAACUGUGGAAAACGGAAUUCUGCACCUGUUUCCAAGAUGUAGUGUUCCAAAGAAUGAUAGCUGCAUGCUCUUUCUUCAACAGAGGAUUGAGCAUCA
B18: chr4:115894766:115894767:+_ENSMUSG00000028698_ENSMUST00000030464|mus_hu|mus_mus_mus_hu_True|38_38 (ssRNA)
RNA: GGGAGUUCUACAGUCCGACGAUCUUCCACACGGAAAUGUACUUCGGGUUUUCCAACGGCCAGUACCAGUCCGGCCAAACUACCCGAACAGGGUCCUGUCCUCCUCUCCUACAGAACACAACAAAAUGCCCCCGAACUUUCAAGCAACAGAGGAUUGAGCAUCA
B19: chr14:31813938:31813939:-_ENSMUSG00000021917_ENSMUST00000162092|perfect_dup|motif|central (ssRNA)
RNA: GGGAGUUCUACAGUCCGACGAUCAACUAUGUAGACAGUCCACCCAAACUGUUCAGCCACGUACCCGUAGAUAAACCCAACGGUUGCAGAAAAAAGAAUGAUCCCCUGAAACAUCUGUUCAGCUAGUUUCUGCCCCUUGUAAUCCAACAGAGGAUUGAGCAUCA
B20: chr10:70731730:70731731:+_ENSG00000165732_ENST00000354185|hu_hu|motif|central (ssRNA)
RNA: GGGAGUUCUACAGUCCGACGAUCAACCUCAGGGAUGUCUAACCCACGUGCAGCAACAUUGGUUGCCACCAAAACUCCAAAACGGCCAUUUCUAAAACCUUUCAGGGUGAUUUCCCUUUGCUUCUGUGGAAUGUCUCCAUGCAACAACAGAGGAUUGAGCAUCA
B21: chr2:153237265:153237266:-_ENSMUSG00000061411_ENSMUST00000109784|mus_mus|mus_mus_mus_hu_False|8_18 (ssRNA)
RNA: GGGAGUUCUACAGUCCGACGAUCAAAAAAAAAAAAAAAAAAGUGUCCUUGUGCCCAAAGUCUCAGGUGCUUGGAGUGUGGCUAGAAACAGCUCUUUUGGAUCCCACCUCUUUCAAAAAACAGUGUACCAACUGGUGGAGGCAGCAACAGAGGAUUGAGCAUCA
B22: chr2:153237265:153237266:-_ENSMUSG00000061411_ENSMUST00000109784|mus_hu|motif|central (ssRNA)
RNA: B5 RNA with U82G, A83G, G115A
B23: chr3:138121269:138121270:+_ENSG00000158186_ENST00000289104|hu_hu|FALSE|FALSE (ssRNA)
RNA: GGGAGUUCUACAGUCCGACGAUCCAGGUGGCUUCCUUGUCUCUUUGAGAGGUGGGAAAGCCCGUGCCCUCUGGGCAAAGCCAGACCCUGUCUGCUCCCUGCCCACCUGCCCUUCUCCCUUCCUGUACCAAGUCCUUGGGCCAACAACAGAGGAUUGAGCAUCA
B24: chr2:209110096:209110097:-_ENSG00000138413_ENST00000345146|hu_hu|FALSE|FALSE (ssRNA)
RNA: GGGAGUUCUACAGUCCGACGAUCUUCUUCAAAGUUAUGUACCAGGUAUGUCACCUUUUGGGUUCCGUCACUUGGUGUGUAGGUUAUCUCUACUUUUCCAGGCCCAGGAACAACAAAAUCAGUUGCUCUGUAUUGAUCCCCAUACAACAGAGGAUUGAGCAUCA
B25: chr2:153237265:153237266:-_ENSMUSG00000061411_ENSMUST00000109784|mus_mus|mus_mus_mus_hu_False|1_78 (ssRNA)
RNA: B5 RNA with G66A, G115A, G137A, A138G, G140C, C141A, A142G
B26: chr7:72892646:72892647:-_ENSG00000009954_ENST00000339594|hu_hu|FALSE|FALSE (ssRNA)
RNA: GGGAGUUCUACAGUCCGACGAUCCUUGUCACUGUGCUUCCCUGGUUUCUUGGCAGGUGGGCCUUUUUUAGGAAUGUGAAAGUUAGUGUGCAGCUUAUUGGGCGACAUCAUCUUCAUCAUUUCUUCUAGAUGUUCUUCAGGAGACAACAGAGGAUUGAGCAUCA
B27: chr2:25965407:25965408:-_ENSG00000143970_ENST00000336112|hu_mus|FALSE|FALSE (ssRNA)
RNA: GGGAGUUCUACAGUCCGACGAUCAUGUGCUGCCGGAAUAAAAUCUCUAGGCAGGCUCUUUUCAUCAGAUGCUUGGCCUCUAGAGAAUAUGUAAUUCUCCUGGCCUAAAGUGGUUUGCUCACUCACUGGUGCCUCAGUCUUACCCAACAGAGGAUUGAGCAUCA
B28: chr2:153237265:153237266:-_ENSMUSG00000061411_ENSMUST00000109784|mus_mus|mus_mus_mus_hu_False|1_58 (ssRNA)
RNA: B5 RNA with U78C, G79A, G115A, G137A, A138G, G140C, C141A, A142G

Residue numbers refer to the chain shown, from its start. The full ranking holds about 24,000 sequences; the median of “enrichment r” is about 0.99, and the highest 2% start at about 3.7. The sample holds the highest values, similar sequences and a random draw of the others, so the mix is not that of the screen.

The assay addresses T1, UNK ZnF1-3. The assay is described as follows: nsRBNS (natural sequence RNA bind-n-seq); RBNS binding buffer (assumed for nsRBNS): 25 mM Tris pH 7.5, 150 mM KCl, 3 mM MgCl2, 0.01% Triton X-100, 500 ug/ml BSA, 20 U/ml SUPERase-In, 4 C; UNK is unkempt and MSI1 is Musashi-1; names of the RNAs are library labels; protein concentration not given here; high values mean tight binding.
Molecule B1 registered a binding signal of 3.13 enrichment R.

B2 had a binding signal of 0.664 enrichment R.

Regarding B3, the binding signal was 1.29 enrichment R.

As for B4, the binding signal amounted to 1.69 enrichment R.

Regarding B5, the binding signal was 3.18 enrichment R.

Molecule B6 gave a binding signal of 3.57 enrichment R. The molecule B7 had a binding signal of 1.06 enrichment R. B8: the binding signal was found to be 6.8 enrichment R.

On to B9, for which the binding signal came to 4.5 enrichment R. B10 registered a binding signal of 3.93 enrichment R.

As for B11, the binding signal was 6.49 enrichment R. Regarding B12, the binding signal turned out to be 0.859 enrichment R. The result for B13 reads 0.967 enrichment R; that for B14, 0.68 enrichment R; that for B15, 3.35 enrichment R. B16: the binding signal stood at 0.857 enrichment R.

For the molecule B17, the binding signal came out at 0.574 enrichment R. B18 displayed a binding signal of 0.864 enrichment R. The molecule B19 came in with a binding signal of 1.33 enrichment R. Next, B20: 0.937 enrichment R. Next, B21: 5.27 enrichment R; B22: 5.88 enrichment R.

In turn, B23 displayed a binding signal of 0.645 enrichment R. Next, B24: 0.472 enrichment R; B25: 8.18 enrichment R. With B26, the binding signal came to 0.485 enrichment R. Turning to B27, the binding signal was found to be 0.767 enrichment R. With B28, the binding signal is 7.14 enrichment R.

Values taken from publication PMC12136788.
